Assay results as given in PubChem BioAssay AID602 (SRMLSC, 2007).
Among all 85,000 compounds or so, about 35 (0.04%) were called active.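 The calls were made as follows: active = viability drop by adding the cancer drug above about 55%, with treated viability meeting a 40% cutoff (limit read from the data); inactive = the rest, inconclusive results apart.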 The sample as a whole holds a higher share of actives than the screen did.

Assay: reversal of MRP1-mediated doxorubicin resistance, primary screen, H69AR cells, doxorubicin co-treatment (AID 602);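 as to differential viability (reversal): larger differential means the compound sensitizes cells more to doxorubicin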
Conditions: CellTiter-Glo, 72 h, at 10 µM; for differential viability (reversal): stronger effect = higher value
[1] = H69AR cells + 2 uM doxorubicin, measured here: viability with 2 uM doxorubicin, stronger effect = lower value
[2] = H69AR cells, measured here: cytotoxicity without doxorubicin

Structure (SMILES) | differential viability (reversal) (H69AR cells + 2 uM doxorubicin) | viability [1] | viability [2]
CCN(CC)C(=O)CN(c1cccc(OC)c1)S(=O)(=O)c1ccc(C)cc1 | -12.4% (inactive) | 94.7% | 82.3%
O=C(NCCOc1ccccc1)c1ccccc1 | -3.69% (inactive) | 95.1% | 91.4%
COC(=O)C1=C(Nc2ccc(OC)cc2)C=C(C)C(C(=O)OC)C1c1ccc(C)cc1 (stereo not drawn) | -22.3% (inactive) | 77.8% | 55.6%
CCOc1cc2[nH]c(=S)n(CCN3CCCCC3C)c(=O)c2cc1OCC (stereo not drawn) | 3.92% (inactive) | 78.5% | 82.5%
Cc1ccc2cc(CCNC(=O)c3ccc4c(c3)OCO4)c(=O)[nH]c2c1 | -5.04% (inactive) | 84.9% | 79.8%
CCCCNC(=O)OC(C)CNC(=O)OC (stereo not drawn) | -15% (inactive) | 111% | 95.6%
COCCn1c(=S)[nH]c2cc(C(=O)NCCc3ccc(OC)c(OC)c3)ccc2c1=O | 2.26% (inactive) | 75.8% | 78.1%
CCSc1ccccc1C(=O)NCc1ccc(OC)cc1 | 7.76% (inactive) | 84.9% | 92.6%
CC(c1ccccn1)N(CCN(C)C)C(=S)Nc1ccccc1F (stereo not drawn) | 16.9% (inactive) | 100% | 117%
Cc1nnc(SCC(=O)NC2CCCC2)s1 | 7.72% (inactive) | 107% | 115%
CCC(O)CNc1nc(-n2nc(C)cc2C)nc2sc3c(c12)CC(C)(C)OC3 (stereo not drawn) | -4.15% (inactive) | 48.8% | 44.6%
COc1ccc(C2C(C#N)=C(/N=C/N3CCOCC3)OC3=C2C(=O)CC(C)(C)C3)cc1OC (stereo not drawn) | 12.9% (inactive) | 83.8% | 96.7%
Cc1ccc(S(=O)(=O)N2CCN(S(=O)(=O)N3CCOCC3)CC2)cc1 | 3.28% (inactive) | 89.8% | 93.1%
COc1ccccc1C(c1nnnn1C(C)(C)C)N1CCN(Cc2ccccc2)CC1 (stereo not drawn) | 9.02% (inactive) | 76.2% | 85.2%
CC(C)CC(N=C1NC(C)(C)Cc2ccccc21)C(=O)O (stereo not drawn) | 9.71% (inactive) | 98.6% | 108%
O=C(NC1CCCC1)C(c1ccccn1)N(C(=O)c1csnn1)C1CCCC1 (stereo not drawn) | 0.73% (inactive) | 80.5% | 81.2%
COc1ccc(C(=O)Nc2nc(-c3ccc(S(=O)(=O)N4CCOCC4)cc3)cs2)cc1 | -4.07% (inactive) | 62.1% | 58%
Cn1c(=O)c2c(SCC(=O)N3CCOCC3)nc(C3CC3)nc2n(C)c1=O | -2.72% (inactive) | 84.5% | 81.8%
CCCOn1c(-n2nc(C)cc2C)nc2ccccc2c1=O | 4.29% (inactive) | 89.5% | 93.8%
CC(CO)N1CCS(=O)(=O)CC1 (stereo not drawn) | 9.77% (inactive) | 83.8% | 93.6%
CCOc1ccc2c(c1)C(c1ccc(C)cc1)=NNC(c1ccc(C)cc1)=N2 | -43% (inactive) | 64% | 21%
